± gives the standard deviation of the averaged measurements.
Assays:
DLD1 [1] = test: cell viability (CellTiter-Glo) relative to plate median (fraction of plate median); higher = more viable cells; conditions: 5 µM; treatment time 24 h; reporter: 7TFP
Summary of the method: (§1)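 Colorectal cancer lines with stably integrated lentiviral TCF/Wnt firefly luciferase reporters received library compounds at a final 5 µM, 24 h after seeding into 384-well plates, for a 24 h exposure. Reported figures are plate-median-normalised firefly luciferase or CellTiterGlo luminescence per well. They average two independent replicates.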

HCT116 = test: as above; conditions: 5 µM; treatment time 24 h; reporter: TCF4/Wnt
Summary of the method: as §1

SW480 [2] = test: as above; conditions: 5 µM; treatment time 24 h; reporter: 7TFP
Summary of the method: as §1

DLD1 [3] = test: TCF/Wnt firefly luciferase reporter signal relative to plate median (fraction of plate median); higher = higher Wnt reporter signal; conditions: 5 µM; treatment time 24 h; reporter: 7TFP
Summary of the method: as §1

SW480 [4] = test: as above; conditions: 5 µM; treatment time 24 h; reporter: 7TFP
Summary of the method: as §1

Row | Compound | cell viability (DLD1 [1]) | cell viability (HCT116) | cell viability (SW480 [2]) | TCF/Wnt firefly luciferase reporter signal (DLD1 [3]) | TCF/Wnt firefly luciferase reporter signal (SW480 [4])
1 | CCOC(=O)[C@H](CCc1ccccc1)N[C@@H](C)C(=O)N1Cc2ccccc2C[C@H]1C(=O)O | 0.99 ± 0.057 | 0.895 ± 0.071 | 0.952 ± 0.066 | 0.958 ± 0.0085 | 0.876 ± 0.0057
2 | Cc1oncc1C(=O)Nc1ccc(C(F)(F)F)cc1 | 1.05 ± 0.11 | 1.15 | 1.13 ± 0.071 | 1.14 ± 0.05 | 1.05 ± 0.11
3 | CO[C@H]1C[C@H](O[C@H]2[C@H](C)[C@@H](O[C@@H]3O[C@H](C)C[C@H](N(C)C)[C@H]3O)[C@@H](C)C[C@@]3(CO3)C(=O)[C@H](C)[C@@H](O)[C@@H](C)[C@@H](C)OC(=O)[C@@H]2C)O[C@@H](C)[C@@H]1O | 0.97 ± 0.0028 | 0.91 ± 0.087 | 0.915 ± 0.05 | 0.869 ± 0.05 | 1.05 ± 0.1
4 | O=c1cc(-c2ccccc2)oc2cc(O)c(O)cc12 | 1.04 ± 0.14 | 0.986 ± 0.063 | 1.03 ± 0.042 | 0.801 ± 0.064 | 1 ± 0.12
5 | O=C(N[C@H](CO)[C@H](O)c1ccc([N+](=O)[O-])cc1)C(Cl)Cl | 0.939 ± 0.013 | 0.918 ± 0.14 | 1.04 ± 0.042 | 1.09 ± 0.085 | 1 ± 0.013
6 | CC1(C)C[C@@H]2C(=O)CC[C@H]3O[C@]3(C)CC[C@H]21 | 1.09 ± 0.057 | 1.01 ± 0.073 | 1.02 | 1.03 ± 0.047 | 0.985 ± 0.036
7 | COc1c(-c2coc3cc4c(cc3c2=O)CC(OC(C)=O)C(C)(C)O4)ccc2c1C=CC(C)(C)O2 (stereo not given) | 0.961 ± 0.0085 | 0.887 ± 0.077 | 1.01 ± 0.045 | 1.01 ± 0.32 | 1.1 ± 0.16
8 | O=C(O[C@@H]1Cc2c(O)cc(O)cc2O[C@@H]1c1cc(O)c(=O)c2c(O)c(O)cc([C@H]3Oc4cc(O)cc(O)c4C[C@H]3O)c2c1)c1cc(O)c(O)c(O)c1 | 1.04 ± 0.069 | 1.15 ± 0.028 | 1.01 ± 0.021 | 1.1 ± 0.057 | 1.04 ± 0.05
9 | Cc1ccc(/C(=C\CN2CCCC2)c2ccccn2)cc1 | 0.984 ± 0.037 | 0.968 ± 0.088 | 0.945 ± 0.048 | 0.886 ± 0.064 | 0.956 ± 0.091
10 | CO[C@@H]1[C@@H](OC(N)=O)[C@@H](O)[C@H](Oc2ccc3c(O)c(NC(=O)c4ccc(O)c(CC=C(C)C)c4)c(=O)oc3c2C)OC1(C)C | 0.988 ± 0.088 | 0.8935 ± 0.005 | 1.004 ± 0.0085 | 1.27 ± 0.05 | 1.14
11 | CC(C)c1c(C(=O)Nc2ccccc2)c(-c2ccccc2)c(-c2ccc(F)cc2)n1CC[C@@H](O)C[C@@H](O)CC(=O)O | 0.9915 ± 0.0092 | 1 ± 0.069 | 1.01 ± 0.076 | 0.966 ± 0.09 | 0.909 ± 0.013
12 | Nc1cc(-c2ccncc2)c[nH]c1=O | 1.03 ± 0.042 | 0.99 ± 0.057 | 0.928 | 0.903 ± 0.032 | 0.94 ± 0.054
13 | C=C1C(=O)C[C@@H]2[C@@H]3CC[C@@H](C(=O)O)[C@@]12CC3(C)C [Terrecyclic Acid A] | 0.873 ± 0.051 | 0.919 ± 0.047 | 0.974 ± 0.022 | 0.957 ± 0.1 | 0.961 ± 0.044
14 | COc1ccc(-c2coc3c(OC)c(OC)cc(O)c3c2=O)cc1 | 1.01 ± 0.017 | 1.07 ± 0.014 | 0.995 ± 0.021 | 1.08 ± 0.064 | 0.98 ± 0.042
15 | NCCCC[C@H](NC(=O)[C@H](Cc1ccc(O)cc1)NC(=O)[C@@H](N)CCCCN)C(=O)O | 1.04 ± 0.064 | 0.967 ± 0.042 | 1.06 ± 0.035 | 1.05 ± 0.095 | 1.03
16 | CCCCCCCCCCCCC[N+](C)(C)Cc1ccccc1 | 0.848 ± 0.095 | 0.743 ± 0.028 | 0.96 ± 0.057 | 0.725 ± 0.15 | 0.562 ± 0.074
17 | NC1(C(=O)O)CCCC1 | 0.9495 ± 0.00071 | 1.02 ± 0.035 | 0.9955 ± 0.0064 | 1.02 ± 0.081 | 1.055 ± 0.0071
18 | C[C@H]1C[C@H]2[C@@H]3CCC4=CC(=O)C=C[C@]4(C)[C@@]3(F)[C@@H](O)C[C@]2(C)[C@@]1(O)C(=O)CO | 0.973 ± 0.0099 | 1.03 ± 0.086 | 1.01 ± 0.016 | 0.938 ± 0.027 | 0.953 ± 0.0028
19 | C[C@@H]1[C@H]2[C@H](O[C@@H]3O[C@H](CO)[C@@H](O)[C@H](O)[C@H]3O)OC=C(C(=O)O)[C@H]2C[C@@H]1O | 1.05 ± 0.035 | 1.02 ± 0.1 | 1.03 ± 0.014 | 1.07 ± 0.1 | 1.05 ± 0.078
20 | O=c1c(-c2ccc(O)cc2)coc2cc(O)cc(O)c12 [Genistein (Biofocus)] | 1.05 ± 0.078 | 1.04 ± 0.09 | 1.08 ± 0.099 | 1.21 ± 0.15 | 1.06 ± 0.021
21 | COC1(C)CCC2OC2(C)CCC2C1CC2(C)C (stereo not given) | 1.1 ± 0.099 | 0.97 ± 0.02 | 1.08 ± 0.042 | 0.934 ± 0.063 | 1.02 ± 0.044
22 | CCOc1ccc2nc3cc(N)ccc3c(N)c2c1 | 1.02 ± 0.11 | 1.02 ± 0.074 | 0.999 ± 0.016 | 1.1 ± 0.085 | 0.925 ± 0.013
23 | C=CCSCC1Nc2cc(Cl)c(S(N)(=O)=O)cc2S(=O)(=O)N1 (stereo not given) | 1.07 ± 0.042 | 1.11 ± 0.085 | 1.03 ± 0.021 | 1.06 ± 0.071 | 1.02 ± 0.028
24 | COc1cccc(/C=C/C(=O)O)c1C(C)C | 0.981 ± 0.042 | 1.03 ± 0.093 | 1 ± 0.041 | 1.12 ± 0.26 | 1.03 ± 0.17
25 | C[C@@H]1C/C=C2\SC[C@@H](NC(=O)c3coc(n3)C[C@H](O)C[C@H](O)/C=C/C=C/CNC2=O)C(=O)O1 [Griseoviridin] | 0.995 ± 0.021 | 1.04 ± 0.05 | 1.01 ± 0.021 | 0.873 ± 0.12 | 0.957 ± 0.034
26 | CC(C)=CC1C(CO)C1(C)C (stereo not given) | 0.996 ± 0.049 | 0.948 ± 0.061 | 1.02 ± 0.014 | 0.984 ± 0.052 | 0.97 ± 0.18

Reference: the supplement of paper PMC6522484
